beta cell repl – MIN6 beta-cell proliferation induction. MIN6 cells proliferation, ATPlite luminescence, 48 h; cells starved in 0.2% serum; 100% = growth in 10% serum. proliferation, % at 10 µM. 0.29% of 330,000 active;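 active = compounds whose signal lies at least 3.5 SD above the mean of all wells on their plate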;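 note: 0% = DMSO-treated cells in low-serum medium and 100% = 10% serum control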
aDG glyco up – alpha-DG glycosylation activation; Pro5-aDG cells, alpha-DG glycosylation AlphaScreen (IIH6); 0% Pro5, 100% B10-LARGE cell signal; AID 624168; 0.22% of 360,000 active; activation, % at 10 µM;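 active = activation of at least 8% versus controls, or a plate z-score of at least 8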;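 note: Pro5 are CHO cells carrying HIG-tagged alpha-DG that lacks glycosylation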
FAS TE block – blocks the thioesterase domain of human fatty acid synthase. inhibition, % at 15 µM. 0.67% of 360,000 active. recombinant FAS-TE, OMFH fluorogenic substrate, fluorescence endpoint. P49327;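 active = compounds whose normalised, plate-corrected inhibition of enzyme fluorescence in the single-dose primary screen is 50% or more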;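 note: 0% = DMSO with enzyme and 100% = substrate without enzyme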
Target sequence (P49327 whole entry, looked up, the tested form may be a part): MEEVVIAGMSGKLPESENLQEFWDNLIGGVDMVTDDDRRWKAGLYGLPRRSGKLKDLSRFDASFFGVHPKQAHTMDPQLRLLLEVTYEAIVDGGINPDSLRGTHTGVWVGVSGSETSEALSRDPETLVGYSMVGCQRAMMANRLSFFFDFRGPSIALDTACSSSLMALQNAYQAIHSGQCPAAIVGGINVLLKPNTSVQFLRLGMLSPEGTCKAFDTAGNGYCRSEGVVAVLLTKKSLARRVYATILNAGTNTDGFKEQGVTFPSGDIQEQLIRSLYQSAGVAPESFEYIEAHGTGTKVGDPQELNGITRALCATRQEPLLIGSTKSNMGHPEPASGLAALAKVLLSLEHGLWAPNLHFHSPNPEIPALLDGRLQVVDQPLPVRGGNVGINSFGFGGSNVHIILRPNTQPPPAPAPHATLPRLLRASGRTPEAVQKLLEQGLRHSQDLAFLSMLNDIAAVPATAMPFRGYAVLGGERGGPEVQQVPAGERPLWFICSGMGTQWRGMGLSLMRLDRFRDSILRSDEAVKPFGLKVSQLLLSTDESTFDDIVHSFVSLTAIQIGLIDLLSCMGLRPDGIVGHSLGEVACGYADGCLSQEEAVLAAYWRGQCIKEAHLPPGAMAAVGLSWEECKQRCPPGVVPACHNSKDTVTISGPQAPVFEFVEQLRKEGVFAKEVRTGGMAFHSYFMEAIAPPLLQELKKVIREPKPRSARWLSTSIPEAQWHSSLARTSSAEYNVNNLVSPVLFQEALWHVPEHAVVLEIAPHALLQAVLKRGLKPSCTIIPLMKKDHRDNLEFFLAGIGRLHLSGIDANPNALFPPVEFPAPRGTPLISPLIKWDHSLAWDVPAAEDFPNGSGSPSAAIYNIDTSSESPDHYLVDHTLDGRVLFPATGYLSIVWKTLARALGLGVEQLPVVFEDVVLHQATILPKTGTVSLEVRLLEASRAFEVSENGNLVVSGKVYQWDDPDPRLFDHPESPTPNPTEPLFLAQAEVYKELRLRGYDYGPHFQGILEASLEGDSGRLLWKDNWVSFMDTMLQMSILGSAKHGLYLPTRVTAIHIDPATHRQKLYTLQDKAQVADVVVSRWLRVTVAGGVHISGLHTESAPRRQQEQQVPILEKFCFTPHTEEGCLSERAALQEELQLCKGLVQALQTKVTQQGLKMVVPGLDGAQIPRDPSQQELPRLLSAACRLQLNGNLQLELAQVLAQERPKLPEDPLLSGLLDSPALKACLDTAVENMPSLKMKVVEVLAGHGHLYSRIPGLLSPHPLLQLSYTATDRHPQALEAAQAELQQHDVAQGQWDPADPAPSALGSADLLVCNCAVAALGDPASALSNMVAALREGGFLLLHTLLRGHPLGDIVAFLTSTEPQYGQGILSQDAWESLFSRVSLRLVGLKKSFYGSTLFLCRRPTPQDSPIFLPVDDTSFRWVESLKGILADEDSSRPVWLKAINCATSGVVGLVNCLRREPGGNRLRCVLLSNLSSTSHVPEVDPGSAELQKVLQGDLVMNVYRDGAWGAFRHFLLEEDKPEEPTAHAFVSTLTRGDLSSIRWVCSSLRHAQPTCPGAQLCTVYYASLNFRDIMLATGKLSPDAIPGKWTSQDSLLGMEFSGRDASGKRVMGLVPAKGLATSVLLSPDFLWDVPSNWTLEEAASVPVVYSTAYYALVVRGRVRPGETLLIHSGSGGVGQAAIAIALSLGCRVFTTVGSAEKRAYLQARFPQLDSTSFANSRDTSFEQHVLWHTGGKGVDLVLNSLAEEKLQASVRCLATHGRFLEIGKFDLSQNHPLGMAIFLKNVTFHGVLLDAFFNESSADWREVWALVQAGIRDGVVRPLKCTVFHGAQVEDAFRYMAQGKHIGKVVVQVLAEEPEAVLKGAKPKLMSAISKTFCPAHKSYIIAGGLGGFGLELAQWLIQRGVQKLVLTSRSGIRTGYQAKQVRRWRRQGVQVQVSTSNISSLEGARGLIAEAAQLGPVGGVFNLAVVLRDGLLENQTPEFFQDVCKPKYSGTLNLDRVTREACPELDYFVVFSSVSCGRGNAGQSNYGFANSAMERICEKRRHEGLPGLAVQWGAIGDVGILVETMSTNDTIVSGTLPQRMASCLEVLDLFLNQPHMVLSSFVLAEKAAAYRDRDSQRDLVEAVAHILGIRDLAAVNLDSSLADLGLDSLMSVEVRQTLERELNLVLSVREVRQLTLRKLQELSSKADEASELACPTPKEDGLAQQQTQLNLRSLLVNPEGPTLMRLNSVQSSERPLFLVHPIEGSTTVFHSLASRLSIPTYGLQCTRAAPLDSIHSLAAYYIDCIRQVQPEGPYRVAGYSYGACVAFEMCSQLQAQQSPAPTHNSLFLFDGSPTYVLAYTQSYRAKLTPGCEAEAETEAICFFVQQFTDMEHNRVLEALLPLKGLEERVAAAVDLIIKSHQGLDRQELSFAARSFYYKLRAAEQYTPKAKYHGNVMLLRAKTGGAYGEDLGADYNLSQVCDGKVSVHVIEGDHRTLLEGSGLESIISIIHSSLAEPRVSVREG
H9c2 TAG inh – triacylglycerol accumulation inhibition. 0.66% of 230,000 active. H9c2 cells, Nile Red lipid (TAG) fluorescence; cells loaded with 200 µM oleic acid. inhibition, % at 12.5 µM;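 active = pattern-corrected inhibition of lipid staining of at least 50% with the nuclear-stain viability signal not falling by more than 50%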;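 note: 0% = DMSO wells and 100% = triacsin C control wells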
Cardio protect – myocardial damage modulation in H9c2 cells; H9c2 cardiomyocytes, H2O2 injury protection, ATPLite, 2 h; protection from H2O2 cell death, % at 20 µM; 0.63% of 360,000 active; AID 588492;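 active = compounds giving at least 50% protection of heart cells from peroxide-induced death in the single-dose screen, raw or plate-pattern-corrected value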;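 note: 0% = DMSO wells with peroxide and 100% = DMSO wells without peroxide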
m-calpain inh – inhibitors of pig calpain II | purified calpain II, fluorogenic peptide substrate, 30 min | 0.37% of 220,000 active | AID 1236 | inhibition, % at 16 µM;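 active = inhibition above about 50%, limit read from the data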
TAG conf – confirmation of triacylglycerol accumulation inhibitors | shares compounds with H9c2 TAG inh | H9c2 lipid accumulation, Nile Red fluorescence; cells loaded with 200 µM oleic acid | inhibition, % at 12.5 µM | 71% of 990 active | AID 651629;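 active = mean inhibition across replicates of 40% or more; inactive = mean inhibition below 40%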;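 note: plate controls were DMSO only wells for no effect and Triacsin C treated wells for full effect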
* marks the source's active call; other numbers are inactive results; . = not tested or not shown. Compounds with a hit are over-represented: about 2.3% of the library has one in this group of screens.

SMILES	beta cell repl	aDG glyco up	FAS TE block	H9c2 TAG inh	Cardio protect	m-calpain inh	TAG conf
CCN(C)C1CN(Cc2cn(Cc3ccc(Cl)cc3)nn2)S(=O)(=O)C1 (centres undefined)	.	0	-12	.	.	.	.
CCC(=O)Nc1nonc1-c1nc2ccccc2n1Cc1cccc2ccccc12	-6	0	28	50*	-5	-57	65*
O=C(N=C1SC2CS(=O)(=O)CC2N1c1ccc(Br)cc1)C1CCCO1 (centres undefined)	2	0	-3	.	7	.	.
NC(Cc1ccc(F)cc1)c1csc(Nc2ccc(C(F)(F)F)cn2)n1 (centres undefined)	.	-1	1	90*	-28	.	74*
COc1ccc(CNC(=O)/C=C/c2ccc(OCCCF)cc2)cc1	-3	0	2	56*	-16	11	31
Cc1cccc2c1Sc1ccc(Cl)cc1CC2N1CCNCC1 (centres undefined)	-3	.	.	.	.	.	.
COc1ccc(CCn2c(NN)nc3c2c(=O)[nH]c(=O)n3C)cc1	-3	0	-2	35	9	-35	.
Cc1onc(-c2ccc(Cl)cc2Cl)c1-c1csc(N/N=C/c2ccccc2Cl)n1	-2	0	25	57*	-14	-27	38
O=C(Cc1n[nH]c(=O)c2ccccc12)OCC(=O)c1ccc2c(c1)OCCO2	-5	0	-1	81*	66*	12	56*
CCOCC(=O)NC1CCc2cc(OC)c(OC)c(OC)c2-c2ccc(SC)c(=O)cc21 (centres undefined)	.	0	-4	54*	3	.	38
NC(=O)c1ccc(NC(=O)CS(=O)(=O)c2cn(CC(=O)N3CCCCC3)c3ccccc23)cc1	0	0	-4	1	-2	.	.
O=C(COC(=O)CCc1c[nH]c2ccccc12)Nc1ccc([N+](=O)[O-])cc1	-1	0	21	.	-15	-12	.
Cc1[nH]n2c(=O)cc(C(C)C)nc2c1-c1ccccc1	-2	0	-5	.	17	-49	.
CCN1CCN(Cc2ccc(NC(=O)c3cc(NC(=O)c4ccc5n[nH]nc5c4)cc(OC)c3)cc2C(F)(F)F)CC1	-2	1	-57	4	1	-50	.
Oc1c(C(Nc2ccccn2)c2cccnc2)cc(Cl)c2cccnc12 (centres undefined)	0	1	-1	.	37	-5	.
CCOCCOC(=O)c1[nH]c2c(c1C)C(=O)CC(c1cccs1)C2 (centres undefined)	-4	0	-5	53*	-7	-9	50*
CC(C)(C)OC(=O)N1CCC[C@H]1c1nnc(SCC(=O)Nc2cccc(Cl)c2)o1	-1	0	6	-1	1	-2	.
NS(=O)(=O)c1ccc(CCNC(=O)C(=O)c2cn(CC(=O)N3CCOCC3)c3ccccc23)cc1	-2	0	-8	4	3	.	.
Nc1ccccc1Nc1cccc(C(F)(F)F)c1	-3	0	6	68*	-6	10	74*
CC(=O)Oc1ccc(S(=O)(=O)c2ccc(OC(C)=O)cc2)cc1	4	0	-2	65*	2	-16	2
CC(C)(C)c1cc(=O)[nH]c(SCc2ccccc2Cl)n1	-1	0	10	.	1	31	.
CCOc1ccc2nc(NC(=O)CN3CCC(n4nnc5cc(F)ccc54)CC3)sc2c1	-5	1	14	58*	70*	-36	43*
COc1ccc(Cc2nnc(SCC(=O)c3ccc4c(c3)OCO4)o2)cc1	4	0	9	-2	0	.	.
Cc1cccc(-c2nnc(SCC(=O)N3c4ccccc4CCc4ccccc43)n2C)c1	0	0	-4	.	1	36	.
CC(=O)N1CCOc2ccc(S(=O)(=O)NC[C@H]3O[C@@H](n4ccc(N)nc4=O)[C@H](O)[C@@H]3O)cc21	.	0	-8	-6	8	.	.
SMILES	beta cell repl	aDG glyco up	FAS TE block	H9c2 TAG inh	Cardio protect	m-calpain inh	TAG conf
CN(C)CCCNC(=O)CC1C[C@H](C(=O)N2CCCCC2)[C@@]2(CCc3ccccc3)c3[nH]c4ccccc4c3CCN2C1=O (some centres undefined)	-5	0	8	53*	-9	.	48*
COc1cc(OC)c2c(-c3ccccc3)cc(=O)oc2c1C(CCN1CCN(c2ccccc2)CC1)c1ccc(N(C)C)cc1 (centres undefined)	-6	-1	33	54*	-12	-54	63*
CN(C)CC(O)c1ccc(C=Cc2ccc(Cl)cc2)cc1 (centres undefined)	.	0	-4	73*	-8	.	44*
COc1cc(-c2nnc3n2N=C(c2ccccc2)CS3)cc(OC)c1OC	1	0	2	90*	46	-9	66*
NC(=O)COC(=O)[C@@H]1CC(O)CN1S(=O)(=O)c1ccc2c(c1)OCCO2 (some centres undefined)	-3	0	2	4	2	11	.
CC(C)(C)OC(=O)[C@H](Cc1ccccc1)NC(=O)c1[nH]cnc1C(=O)Nc1ccccc1F	.	0	23	-16	42	.	.
O=C(NCc1ccccn1)C(C(=O)c1cccc([N+](=O)[O-])c1)n1cc(Cl)ccc1=O (centres undefined)	-3	0	-2	-14	4	6	.
COc1cc2c(cc1OC)C(Cc1ccc(O)c(Oc3ccc(C[C@H]4c5cc(OC)c(OC)cc5CCN4C)cc3)c1)N(C)CC2 (some centres undefined)	-6	.	.	.	.	.	.
CCOc1ccc(/C=C2\CCC(C3CCCC3)C2=O)cc1OC (centres undefined)	-1	0	14	.	-6	.	.
CN(CCCn1ccc(N)nc1=O)Cc1ccco1	.	0	-5	1	5	.	.
O=C(Nc1ccccc1N1CCOCC1)c1cc(-c2ccco2)nc2ccccc12	-2	-1	14	-1	8	-48	.
CCN1CCN(c2cc(C)c3cc(NC(=O)c4ccc(Br)o4)ccc3n2)CC1	-4	1	-5	58*	11	5	37
COc1cccc(C(=O)Nc2cc(C(=O)NCc3ccc(C)cc3)ccc2N2CCC3(CC2)CC(c2ccccc2)=NO3)c1	1	0	43	4	-7	.	.
CCOC(=O)N(C)c1c(CC)nc2c(OCc3cc(Cl)cc(Cl)c3)cccn12	.	1	10	5	1	.	.
CCC(NC(=O)COC(=O)C1CC2CCCC(C1)C2=O)c1ccc(Br)cc1 (centres undefined)	-2	0	-1	-14	7	.	.
CC(C)c1cccc(C(C)C)c1OC(=O)[C@H]1OC(c2ccc(Br)cc2)=C[C@@H]1c1ccc(Br)cc1	-7	0	34	59*	-13	.	23
CC(COc1ccccc1)OC(=O)Nc1ccccc1 (centres undefined)	.	2	11	-22	-2	.	.
CC(C)NC(=O)Cn1nnc(-c2ccccc2)c1COc1ccc2ccccc2c1	.	0	7	4	-5	.	.

Bioassay records: PubChem BioAssay, several laboratories
